According to the supplement of paper PMC11001985:
A number with no mark means an inactive call.

Compound: C#CCNC(=O)CCSSCCC(=O)NCCc1ccc(C=O)c(C=O)c1
Assay: lysine labeling ratio R10:1 (500 µM / 50 µM probe), SILAC-ABPP in living cells; higher = lower intrinsic lysine reactivity toward the probe, active = 2 or less
Details: HeLa; probe concentrations 500 vs 50 µM
Procedure: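 Living HeLa cells (SILAC light/heavy) in PBS at room temperature were labeled with 50 µM versus 500 µM of the lysine-reactive, reductant-cleavable probe OPA-S-S-alkyne (SILAC labeling time not stated). Probe-modified peptides were CuAAC-biotinylated, captured on neutravidin and eluted with DTT/IAA, then quantified by LC-MS/MS. R = median peptide ratio per lysine (500/50 µM), combined over 3 forward and 3 reverse SILAC replicates. Ratios are capped at 20; R < 2 = hyper-reactive.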

Sequence of UniProt Q07065 (Q07065 whole entry): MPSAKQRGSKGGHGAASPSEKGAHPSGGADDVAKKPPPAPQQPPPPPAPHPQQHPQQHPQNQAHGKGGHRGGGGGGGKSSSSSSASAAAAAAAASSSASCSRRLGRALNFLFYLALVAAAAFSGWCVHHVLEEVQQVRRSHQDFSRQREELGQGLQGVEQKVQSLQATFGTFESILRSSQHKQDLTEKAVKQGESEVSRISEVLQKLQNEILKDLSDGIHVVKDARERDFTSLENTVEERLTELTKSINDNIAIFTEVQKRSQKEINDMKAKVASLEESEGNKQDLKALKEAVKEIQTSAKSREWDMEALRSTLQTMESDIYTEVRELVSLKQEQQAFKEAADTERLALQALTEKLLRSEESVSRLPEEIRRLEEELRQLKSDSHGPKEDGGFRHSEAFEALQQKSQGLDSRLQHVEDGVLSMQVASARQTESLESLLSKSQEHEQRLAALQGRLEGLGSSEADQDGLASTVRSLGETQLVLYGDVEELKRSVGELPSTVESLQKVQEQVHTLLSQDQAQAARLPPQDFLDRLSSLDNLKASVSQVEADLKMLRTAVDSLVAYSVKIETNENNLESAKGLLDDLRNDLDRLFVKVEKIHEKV
Sequence of UniProt P26639 (P26639 whole entry): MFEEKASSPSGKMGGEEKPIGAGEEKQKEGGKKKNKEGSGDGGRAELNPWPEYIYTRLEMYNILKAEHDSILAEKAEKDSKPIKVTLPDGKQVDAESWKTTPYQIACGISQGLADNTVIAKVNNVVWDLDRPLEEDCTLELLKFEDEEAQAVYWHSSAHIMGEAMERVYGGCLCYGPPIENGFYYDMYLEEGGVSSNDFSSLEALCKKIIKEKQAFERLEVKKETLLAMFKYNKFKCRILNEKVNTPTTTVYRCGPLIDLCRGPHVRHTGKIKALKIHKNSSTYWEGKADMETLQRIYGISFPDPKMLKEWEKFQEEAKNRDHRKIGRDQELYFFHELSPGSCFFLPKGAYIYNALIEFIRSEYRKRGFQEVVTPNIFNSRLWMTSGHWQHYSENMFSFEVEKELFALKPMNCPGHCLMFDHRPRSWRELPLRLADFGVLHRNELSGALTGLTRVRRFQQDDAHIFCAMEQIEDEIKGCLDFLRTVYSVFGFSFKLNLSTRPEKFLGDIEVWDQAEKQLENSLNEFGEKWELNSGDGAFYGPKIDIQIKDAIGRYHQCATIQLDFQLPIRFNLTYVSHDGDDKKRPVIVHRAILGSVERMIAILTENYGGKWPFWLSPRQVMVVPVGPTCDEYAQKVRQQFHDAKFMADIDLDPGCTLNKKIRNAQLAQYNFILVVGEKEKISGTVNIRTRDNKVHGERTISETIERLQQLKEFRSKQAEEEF
Sequence of UniProt P47756 (P47756 whole entry): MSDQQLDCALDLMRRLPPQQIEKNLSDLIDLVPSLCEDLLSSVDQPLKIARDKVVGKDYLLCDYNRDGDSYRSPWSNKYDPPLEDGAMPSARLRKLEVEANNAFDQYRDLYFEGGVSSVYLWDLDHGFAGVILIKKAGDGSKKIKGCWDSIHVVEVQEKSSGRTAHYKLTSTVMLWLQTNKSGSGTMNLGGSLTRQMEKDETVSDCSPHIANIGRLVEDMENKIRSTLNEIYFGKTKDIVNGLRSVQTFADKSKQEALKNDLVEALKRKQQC
Sequence of UniProt Q9Y653 (Q9Y653 whole entry): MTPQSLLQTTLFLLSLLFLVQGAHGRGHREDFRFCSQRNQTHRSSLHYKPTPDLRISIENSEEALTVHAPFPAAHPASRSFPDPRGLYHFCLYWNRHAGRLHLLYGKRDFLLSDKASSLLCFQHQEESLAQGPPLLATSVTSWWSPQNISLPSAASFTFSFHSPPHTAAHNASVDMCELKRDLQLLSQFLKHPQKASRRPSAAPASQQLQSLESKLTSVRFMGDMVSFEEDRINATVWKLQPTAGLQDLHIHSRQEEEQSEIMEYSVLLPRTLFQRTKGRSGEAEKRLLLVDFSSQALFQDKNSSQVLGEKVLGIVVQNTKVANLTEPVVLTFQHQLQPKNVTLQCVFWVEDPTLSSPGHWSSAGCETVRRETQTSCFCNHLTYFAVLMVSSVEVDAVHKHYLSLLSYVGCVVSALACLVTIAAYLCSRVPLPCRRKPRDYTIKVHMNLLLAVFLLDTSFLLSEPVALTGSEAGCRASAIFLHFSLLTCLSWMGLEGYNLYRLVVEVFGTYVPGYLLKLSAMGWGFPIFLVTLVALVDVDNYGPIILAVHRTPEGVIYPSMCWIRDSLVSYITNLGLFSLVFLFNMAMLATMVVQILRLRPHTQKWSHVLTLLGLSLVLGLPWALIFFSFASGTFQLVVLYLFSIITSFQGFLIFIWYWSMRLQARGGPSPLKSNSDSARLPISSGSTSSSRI
Sequence of UniProt P28827 (P28827 whole entry): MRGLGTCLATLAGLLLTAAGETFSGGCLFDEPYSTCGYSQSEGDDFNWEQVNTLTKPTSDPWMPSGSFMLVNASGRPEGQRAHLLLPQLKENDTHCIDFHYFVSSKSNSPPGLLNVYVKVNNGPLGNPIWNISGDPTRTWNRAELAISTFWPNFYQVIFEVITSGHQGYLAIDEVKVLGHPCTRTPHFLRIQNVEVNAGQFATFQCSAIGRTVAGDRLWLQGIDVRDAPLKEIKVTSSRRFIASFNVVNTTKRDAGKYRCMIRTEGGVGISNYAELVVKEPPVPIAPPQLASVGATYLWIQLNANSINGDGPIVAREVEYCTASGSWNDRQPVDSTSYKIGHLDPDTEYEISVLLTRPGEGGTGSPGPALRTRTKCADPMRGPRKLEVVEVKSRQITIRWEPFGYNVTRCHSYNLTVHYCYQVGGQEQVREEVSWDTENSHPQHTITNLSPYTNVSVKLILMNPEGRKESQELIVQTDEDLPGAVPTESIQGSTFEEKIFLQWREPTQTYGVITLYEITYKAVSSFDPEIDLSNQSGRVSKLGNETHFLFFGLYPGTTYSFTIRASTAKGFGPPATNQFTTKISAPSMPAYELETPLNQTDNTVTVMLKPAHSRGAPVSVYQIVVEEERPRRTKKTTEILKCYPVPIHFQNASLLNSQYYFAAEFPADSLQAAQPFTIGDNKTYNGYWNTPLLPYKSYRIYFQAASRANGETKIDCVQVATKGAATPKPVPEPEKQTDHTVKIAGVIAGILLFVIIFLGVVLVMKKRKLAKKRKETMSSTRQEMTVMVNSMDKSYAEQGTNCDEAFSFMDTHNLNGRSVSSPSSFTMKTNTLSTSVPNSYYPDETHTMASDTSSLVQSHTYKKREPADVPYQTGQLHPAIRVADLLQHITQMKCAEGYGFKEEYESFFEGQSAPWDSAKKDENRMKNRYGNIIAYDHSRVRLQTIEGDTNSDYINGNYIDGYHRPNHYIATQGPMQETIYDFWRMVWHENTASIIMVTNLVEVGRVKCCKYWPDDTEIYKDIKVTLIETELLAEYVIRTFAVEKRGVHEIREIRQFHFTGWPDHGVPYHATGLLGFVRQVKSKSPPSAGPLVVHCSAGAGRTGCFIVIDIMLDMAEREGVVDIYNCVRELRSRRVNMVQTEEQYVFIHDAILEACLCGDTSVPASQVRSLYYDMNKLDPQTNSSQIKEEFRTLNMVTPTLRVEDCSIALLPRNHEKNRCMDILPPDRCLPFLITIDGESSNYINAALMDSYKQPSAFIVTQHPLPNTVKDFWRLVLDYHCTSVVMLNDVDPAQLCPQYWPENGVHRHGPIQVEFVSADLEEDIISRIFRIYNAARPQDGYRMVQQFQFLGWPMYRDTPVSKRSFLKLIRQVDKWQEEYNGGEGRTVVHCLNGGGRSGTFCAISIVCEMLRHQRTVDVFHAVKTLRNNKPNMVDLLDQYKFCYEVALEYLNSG
Sequence of UniProt Q9P0L0 (Q9P0L0 whole entry): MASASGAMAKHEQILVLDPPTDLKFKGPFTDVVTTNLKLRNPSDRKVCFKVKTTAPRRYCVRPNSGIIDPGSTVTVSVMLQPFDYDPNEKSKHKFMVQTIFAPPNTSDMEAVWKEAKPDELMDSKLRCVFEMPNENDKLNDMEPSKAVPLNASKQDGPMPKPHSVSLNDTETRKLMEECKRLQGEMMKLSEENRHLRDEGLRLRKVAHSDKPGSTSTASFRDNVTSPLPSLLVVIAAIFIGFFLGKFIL
Sequence of UniProt P17987 (P17987 whole entry): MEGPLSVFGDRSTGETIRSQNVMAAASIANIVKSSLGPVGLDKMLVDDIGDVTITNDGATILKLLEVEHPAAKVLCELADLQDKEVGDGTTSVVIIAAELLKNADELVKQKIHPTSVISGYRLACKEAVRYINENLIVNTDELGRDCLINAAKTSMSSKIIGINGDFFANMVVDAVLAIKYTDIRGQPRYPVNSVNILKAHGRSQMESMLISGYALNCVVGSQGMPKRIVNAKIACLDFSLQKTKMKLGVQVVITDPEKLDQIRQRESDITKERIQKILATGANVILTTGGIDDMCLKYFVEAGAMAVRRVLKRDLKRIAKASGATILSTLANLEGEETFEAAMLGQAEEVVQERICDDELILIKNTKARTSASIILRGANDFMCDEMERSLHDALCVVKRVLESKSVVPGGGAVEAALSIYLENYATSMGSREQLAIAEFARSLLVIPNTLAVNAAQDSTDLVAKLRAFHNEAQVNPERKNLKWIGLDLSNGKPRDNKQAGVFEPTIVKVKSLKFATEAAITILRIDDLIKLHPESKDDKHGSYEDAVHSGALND
Sequence of UniProt P68366 (P68366 whole entry): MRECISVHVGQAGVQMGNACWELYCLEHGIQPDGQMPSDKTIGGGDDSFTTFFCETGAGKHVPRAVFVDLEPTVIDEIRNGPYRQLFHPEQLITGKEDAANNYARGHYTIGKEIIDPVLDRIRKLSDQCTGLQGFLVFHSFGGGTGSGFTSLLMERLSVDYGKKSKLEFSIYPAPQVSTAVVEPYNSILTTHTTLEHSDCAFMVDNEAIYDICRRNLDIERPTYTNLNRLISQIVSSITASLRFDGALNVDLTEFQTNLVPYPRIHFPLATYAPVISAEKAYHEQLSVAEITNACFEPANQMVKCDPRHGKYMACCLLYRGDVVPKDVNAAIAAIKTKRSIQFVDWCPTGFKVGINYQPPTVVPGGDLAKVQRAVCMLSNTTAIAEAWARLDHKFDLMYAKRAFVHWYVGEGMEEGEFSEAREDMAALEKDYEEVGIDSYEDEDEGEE

Target | lysine labeling ratio R10:1
P4HB (lysine site: K103) (UniProt P07237) | 4.27
UniProt Q9Y653 (lysine site: K107) | 2.31
SLC7A11 (lysine site: K222) (UniProt Q9UPY5) | 2.71
VAPA (lysine site: K180) (UniProt Q9P0L0) | 1.96 (active)
UniProt P16144 (lysine site: K392) | 0.94 (active)
NUMA1 (lysine site: K1475) (UniProt Q14980) | 5.25
SND1 (lysine site: K177) (UniProt Q7KZF4) | 0.9 (active)
TXNRD1 (lysine site: K396) (UniProt Q16881) | 2.09
PFAS (lysine site: K639) (UniProt O15067) | 1.58 (active)
TCP1 (lysine site: K400) (UniProt P17987) | 2.68
UniProt P68366 (lysine site: K112) | 2.82
LRP1 (lysine site: K3910) (UniProt Q07954) | 1.43 (active)
CD55 (lysine site: K110) (UniProt P08174) | 2.89
CAPZB (lysine site: K57) (UniProt P47756) | 1.35 (active)
UniProt Q15149 (lysine site: K1896) | 5.17
PDCD6IP (lysine site: K48) (UniProt Q8WUM4) | 2.93
PTPRJ (lysine site: K876) (UniProt Q12913) | 3.12
UniProt P46781 (lysine site: K139) | 3
EDIL3 (lysine site: K263) (UniProt O43854) | 2.69
VIM (lysine site: K373) (UniProt P08670) | 7.19

Target | lysine labeling ratio R10:1
UniProt P14618 (lysine site: K247) | 3
SEMA3C (lysine site: K616) (UniProt Q99985) | 5.77
CKAP4 (lysine site: K405) (UniProt Q07065) | 1.2 (active)
UniProt Q15365 (lysine site: K314) | 1.71 (active)
PSMB1 (lysine site: K204) (UniProt P20618) | 2.46
CDH2 (lysine site: K699) (UniProt P19022) | 10.6
PIEZO1 (lysine site: K113) (UniProt Q92508) | 4.13
CALD1 (lysine site: K577) (UniProt Q05682) | 1.1 (active)
PLPP3 (lysine site: K187) (UniProt O14495) | 2.06
TMEM97 (lysine site: K130) (UniProt Q5BJF2) | 3.33
SPTAN1 (lysine site: K2078) (UniProt Q13813) | 4.25
ANXA1 (lysine site: K287) (UniProt P04083) | 2.78
UniProt P05787 (lysine site: K8) | 5.03
UniProt P26639 (lysine site: K694) | 1.36 (active)
PAICS (lysine site: K304) (UniProt P22234) | 4.39
UniProt P49591 (lysine site: K12) | 0.947 (active)
MCAM (lysine site: K119) (UniProt P43121) | 11.1
FLNB (lysine site: K1372) (UniProt O75369) | 2.69
PTPRM (lysine site: K234) (UniProt P28827) | 1.53 (active)
TPM4 (lysine site: K44) (UniProt P67936) | 1.15 (active)
